Measured values reported in PubChem BioAssay AID1159580 (chemical genetic matrix, 2015).
The campaign covered roughly 5,500 compounds. About 2,000 (36%) were called active. Not shown: some 18% with an inconclusive outcome. Cut-off read from the data, not from the text of the source: active = normalized growth mostly below about 0.91 (no sharp cut-off); inconclusive = no clear call, values can overlap the other calls; inactive = mostly above about 0.92. Some of the results follow.

Experiment: chemical genetic growth profiling, strain panel (AID 1159580);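 note: tested at 20 µM; growth read once vehicle control cultures reached saturation at 30 °C; 1 = growth at the plate median or of vehicle wells; lower values mean less growth of the strain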
Settings: growth OD

Measured: normalized growth

Nc1nc(=S)c2[nH]cnc2[nH]1
inactive: S. cerevisiae deletion strains, locus YJR075W, strain HOC1, stronger effect = lower value 1.03 | S. cerevisiae deletion strains, locus YKL009W, strain mrt4, stronger effect = lower value 1 | S. cerevisiae deletion strains, locus YKL068W, stronger effect = lower value 1 | S. cerevisiae deletion strains, locus YKL085W, strain MDH1 (second series), stronger effect = lower value 1.02 | S. cerevisiae deletion strains, locus YKL085W, strain MDH1, stronger effect = lower value 1.02 | S. cerevisiae deletion strains, locus YKL160W, strain elf1, stronger effect = lower value 0.943 | S. cerevisiae deletion strains, locus YKL190W, strain CNB1, stronger effect = lower value 1 | S. cerevisiae deletion strains, locus YKR001C, strain vps1, stronger effect = lower value 1.01 | S. cerevisiae deletion strains, locus YKR026C, strain gcn3, stronger effect = lower value 0.976 | S. cerevisiae deletion strains, locus YKR091W, strain srl3, stronger effect = lower value 0.975 | S. cerevisiae deletion strains, locus YLL001W, strain dnm1, stronger effect = lower value 1 | S. cerevisiae deletion strains, locus YLL026W, stronger effect = lower value 0.983 | S. cerevisiae deletion strains, locus YLL041C, strain sdh2, stronger effect = lower value 0.984 | S. cerevisiae deletion strains, locus YLR027C, strain aat2, stronger effect = lower value 0.992 | S. cerevisiae deletion strains, locus YLR039C, strain RIC1, stronger effect = lower value 1.08 | S. cerevisiae deletion strains, locus YLR058C, strain SHM2, stronger effect = lower value 1.01 | S. cerevisiae deletion strains, locus YLR102C, strain apc9, stronger effect = lower value 0.999 | S. cerevisiae deletion strains, locus YLR113W, strain HOG1, stronger effect = lower value 0.984 | S. cerevisiae deletion strains, locus YLR221C, strain rsa3, stronger effect = lower value 1.03 | S. cerevisiae deletion strains, locus YLR258W, strain gsy2, stronger effect = lower value 0.961 | S. cerevisiae deletion strains, locus YLR262C, strain YPT6 (second series), stronger effect = lower value 1 | S. cerevisiae deletion strains, locus YLR262C, strain YPT6, stronger effect = lower value 1.07 | S. cerevisiae deletion strains, locus YLR268W, strain sec22, stronger effect = lower value 1.01 | S. cerevisiae deletion strains, locus YLR320W, strain mms22, stronger effect = lower value 0.992 | S. cerevisiae deletion strains, locus YLR330W, strain CHS5, stronger effect = lower value 1.01 | S. cerevisiae deletion strains, locus YLR342W, strain FKS1 (second series), stronger effect = lower value 1 | S. cerevisiae deletion strains, locus YLR342W, strain FKS1, stronger effect = lower value 0.957 | S. cerevisiae deletion strains, locus YLR357W, strain rsc2, stronger effect = lower value 0.937 | S. cerevisiae deletion strains, locus YLR370C, strain arc18, stronger effect = lower value 0.974 | S. cerevisiae deletion strains, locus YLR371W, strain rom2, stronger effect = lower value 1 | S. cerevisiae deletion strains, locus YLR384C, strain iki3, stronger effect = lower value 0.97 | S. cerevisiae deletion strains, locus YLR418C, strain cdc73, stronger effect = lower value 1 | S. cerevisiae deletion strains, locus YML016C, strain PPZ1, stronger effect = lower value 1.01 | S. cerevisiae deletion strains, locus YML032C, strain rad52, stronger effect = lower value 0.996 | S. cerevisiae deletion strains, locus YML120C, strain ndi1, stronger effect = lower value 0.983 | S. cerevisiae deletion strains, locus YML124C, strain tub3, stronger effect = lower value 0.998 | S. cerevisiae deletion strains, locus YMR058W, strain fet3, stronger effect = lower value 1 | S. cerevisiae deletion strains, locus YMR078C, strain ctf18, stronger effect = lower value 0.997 | S. cerevisiae deletion strains, locus YMR125W, strain sto1, stronger effect = lower value 0.952 | S. cerevisiae deletion strains, locus YMR129W, stronger effect = lower value 0.971 | S. cerevisiae deletion strains, locus YMR205C, strain PFK2, stronger effect = lower value 0.995 | S. cerevisiae deletion strains, locus YMR223W, strain ubp8, stronger effect = lower value 0.985 | S. cerevisiae deletion strains, locus YMR231W, strain pep5, stronger effect = lower value 0.987 | S. cerevisiae deletion strains, locus YMR263W, strain SAP30, stronger effect = lower value 1 | S. cerevisiae deletion strains, locus YMR307W, strain GAS1, stronger effect = lower value 1.02 | S. cerevisiae deletion strains, locus YNL067W, strain RPL9B, stronger effect = lower value 1.02 | S. cerevisiae deletion strains, locus YNL071W, strain lat1, stronger effect = lower value 0.981 | S. cerevisiae deletion strains, locus YNL128W, strain TEP1, stronger effect = lower value 1.03 | S. cerevisiae deletion strains, locus YNL153C, strain GIM3, stronger effect = lower value 0.992 | S. cerevisiae deletion strains, locus YNL183C, strain NPR1, stronger effect = lower value 0.956 | S. cerevisiae deletion strains, locus YNL209W, strain ssb2, stronger effect = lower value 0.98 | S. cerevisiae deletion strains, locus YNL233W, strain BNI4, stronger effect = lower value 1.01 | S. cerevisiae deletion strains, locus YNL248C, strain rpa49, stronger effect = lower value 0.92 | S. cerevisiae deletion strains, locus YNL250W, strain rad50, stronger effect = lower value 0.992 | S. cerevisiae deletion strains, locus YNL271C, strain bni1, stronger effect = lower value 1 | S. cerevisiae deletion strains, locus YNL298W, strain CLA4, stronger effect = lower value 1.01 | S. cerevisiae deletion strains, locus YNL307C, strain MCK1, stronger effect = lower value 1 | S. cerevisiae deletion strains, locus YNL322C, strain KRE1 (second series), stronger effect = lower value 0.963 | S. cerevisiae deletion strains, locus YNL322C, strain KRE1, stronger effect = lower value 1.02 | S. cerevisiae deletion strains, locus YNR049C, strain mso1, stronger effect = lower value 0.979 | S. cerevisiae deletion strains, locus YNR052C, strain pop2, stronger effect = lower value 0.999 | S. cerevisiae deletion strains, locus YOL006C, strain TOP1, stronger effect = lower value 1.06 | S. cerevisiae deletion strains, locus YOL012C, strain htz1 1.07 | S. cerevisiae deletion strains, locus YOL147C, strain pex11, stronger effect = lower value 0.995 | S. cerevisiae deletion strains, locus YOR001W, strain rrp6, stronger effect = lower value 1.01 | S. cerevisiae deletion strains, locus YOR061W, strain CKA2, stronger effect = lower value 1.01 | S. cerevisiae deletion strains, locus YOR069W, strain VPS5, stronger effect = lower value 1.01 | S. cerevisiae deletion strains, locus YOR070C, strain gyp1, stronger effect = lower value 0.973 | S. cerevisiae deletion strains, locus YOR080W, strain dia2, stronger effect = lower value 0.996 | S. cerevisiae deletion strains, locus YOR083W, strain WHI5, stronger effect = lower value 0.914 | S. cerevisiae deletion strains, locus YOR106W, strain vam3, stronger effect = lower value 0.96 | S. cerevisiae deletion strains, locus YOR136W, strain idh2, stronger effect = lower value 0.999 | S. cerevisiae deletion strains, locus YOR144C, strain elg1, stronger effect = lower value 0.999 | S. cerevisiae deletion strains, locus YOR184W, strain ser1, stronger effect = lower value 1.01 | S. cerevisiae deletion strains, locus YOR231W, strain MKK1, stronger effect = lower value 1.02 | S. cerevisiae deletion strains, locus YOR265W, strain rbl2, stronger effect = lower value 0.991 | S. cerevisiae deletion strains, locus YOR270C, strain vph1, stronger effect = lower value 1.03 | S. cerevisiae deletion strains, locus YOR290C, strain snf2, stronger effect = lower value 0.942 | S. cerevisiae deletion strains, locus YOR316C, strain cot1, stronger effect = lower value 0.997 | S. cerevisiae deletion strains, locus YPL051W, strain arl3, stronger effect = lower value 0.964 | S. cerevisiae deletion strains, locus YPL055C, strain LGE1, stronger effect = lower value 1.02 | S. cerevisiae deletion strains, locus YPL078C, strain atp4, stronger effect = lower value 0.95 | S. cerevisiae deletion strains, locus YPL106C, strain sse1, stronger effect = lower value 0.977 | S. cerevisiae deletion strains, locus YPL240C, strain hsp82, stronger effect = lower value 1.02 | S. cerevisiae deletion strains, locus YPL241C, strain CIN2, stronger effect = lower value 1.01 | S. cerevisiae deletion strains, locus YPL256C, strain CLN2, stronger effect = lower value 0.964 | S. cerevisiae deletion strains, locus YPR119W, strain clb2, stronger effect = lower value 1.01 | S. cerevisiae deletion strains, locus YPR141C, strain kar3, stronger effect = lower value 0.997 | S. cerevisiae deletion strains, locus YPR163C, strain tif3, stronger effect = lower value 1 | S. cerevisiae deletion strains, locus YPR167C, strain met16, stronger effect = lower value 1 | S. cerevisiae deletion strains, strain wtn01, stronger effect = lower value 0.98 | S. cerevisiae strains, strain wild type, stronger effect = lower value 1.01
